Screens from PubChem.
TDP1 cell CPT: DT40-hTDP1 cell growth loss with CPT; chicken DT40 Tdp1-/-;hTDP1 cells + 20 nM CPT, ATP luminescence, 48 h; Potency, µM (series often up to 46.2 µM), without a hit: top-dose activity change, negative = growth inhibition, most hits filed as inhibitors; hit rate 12% among 420,000; AID 686979; note: potency is the fitted concentration of half-maximal effect; % is set by controls: 0 for no effect and ±100 for the full control effect; nearly all actives have a fitted effect of over 55% in size
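Chicken DT40 Tdp1-/- cells stably complemented with human TDP1 were seeded at 400 cells/well in medium containing 20 nM camptothecin, exposed to pin-transferred compounds, and grown at 37 °C for at least 48 hr. Viability was read as ATP luminescence.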
HepG2 tox: HepG2 cytotoxicity, counter-screen for TGF-b inhibitors | HepG2 CAGA-GFP viability, ATP luminescence, 18 h | Potency, µM (top dose mostly 46.1 µM), for the others: at the top dose activity change, negative = cytotoxicity, hits mostly cytotoxic | hit rate 0.76% among 410,000 | AID 588856; note: potency is the fitted concentration of half-maximal effect
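CellTiter-Glo luminescence gave cytotoxicity after 18 hours at 37 degrees C. The cells were HepG2 CAGA-GFP in 1% FBS DMEM, stimulated with 500 pg/mL TGF-beta after compound addition. %Activity was normalised to no-cell wells (complete cell-killing) and DMSO (no toxicity), and curves were fitted and classified.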
IL-1B inflam inh: inflammasome signaling inhibition, IL-1 beta readout; THP-1 LPS/ATP IL-1B secretion, AlphaLISA, 16 h; hits give low values; activity change, % at 57.5 µM; hit rate 4.7% among 360,000; in the data active = activity change below about -50%; inconclusive = mostly about -30% to -49%; note: % is set by controls: 0 for no effect and ±100 for the full control effect
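Secreted IL-1B measured by AlphaLISA bead assay after 16 h compound exposure of THP-1 cells; compounds (final up to 57.5 uM) added 1 h before LPS (250 ng/mL) and ATP (1.25 mM) stimulation; lower signal means less secretion.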
TGFb SMAD3 inh: inhibitors of TGF-b signaling | hit rate 1.2% among 410,000 | HepG2 CAGA-GFP TGF-b/SMAD3 reporter, GFP fluorescence, 18 h; TGF-beta stimulated, 500 pg/mL final | AID 588855 | Potency, µM (series often up to 46.1 µM), inactives show at the top dose activity, negative = inhibition, usual class: inhibitors; note: potency is the fitted concentration of half-maximal effect; % is set by controls: 0 for no effect and ±100 for the full control effect; nearly all actives have a fitted effect of over 65% in size
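Read-out: total well GFP (ex488/em500-530) summed from mean per-cell fluorescence. Cells: HEPG2 CAGA-GFP, 1% FBS DMEM, 18 h at 37 degrees C with 500 pg/mL final TGF-beta. Unstimulated wells served as the full-inhibition control; stimulated DMSO wells = 0%.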
DT40 TDP1 no CPT: qHTS for Inhibitors of human tyrosyl-DNA phosphodiesterase 1 (TDP1): qHTS in cells in absence of CPT | Potency, µM (doses to about 46.2 µM), for the others: top-dose activity change, negative = growth inhibition, most hits filed as inhibitors | hit rate 15% among 420,000 | DT40 Tdp1-/- hTDP1 cells, no CPT, ATP luminescence, 48 h | AID 686978, 2013; note: potency is the fitted concentration of half-maximal effect; % is set by controls: 0 for no effect and ±100 for the full control effect; nearly all actives have a fitted effect of over 55% in size
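Cells were dispensed at 400 per well, compounds added by pin tool, plates incubated ≥48 hr at 37 °C, then CellTiter-Glo added for 30 min at room temperature before luminescence reading. Line: DT40 Tdp1-/- complemented with hTDP1; camptothecin omitted.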
S-ASM inh: inhibitors of human secretory acid sphingomyelinase; AID 504937; Potency, µM (top dose mostly 57.5 µM), for the others: at the highest dose activity change, negative = inhibition, hits mostly inhibitors; hit rate 0.006% among 340,000; P17405; placental ASM, HMU-PC fluorogenic substrate, 60 min; note: potency is the fitted concentration of half-maximal effect
Target sequence (P17405 47-631 limits assumed): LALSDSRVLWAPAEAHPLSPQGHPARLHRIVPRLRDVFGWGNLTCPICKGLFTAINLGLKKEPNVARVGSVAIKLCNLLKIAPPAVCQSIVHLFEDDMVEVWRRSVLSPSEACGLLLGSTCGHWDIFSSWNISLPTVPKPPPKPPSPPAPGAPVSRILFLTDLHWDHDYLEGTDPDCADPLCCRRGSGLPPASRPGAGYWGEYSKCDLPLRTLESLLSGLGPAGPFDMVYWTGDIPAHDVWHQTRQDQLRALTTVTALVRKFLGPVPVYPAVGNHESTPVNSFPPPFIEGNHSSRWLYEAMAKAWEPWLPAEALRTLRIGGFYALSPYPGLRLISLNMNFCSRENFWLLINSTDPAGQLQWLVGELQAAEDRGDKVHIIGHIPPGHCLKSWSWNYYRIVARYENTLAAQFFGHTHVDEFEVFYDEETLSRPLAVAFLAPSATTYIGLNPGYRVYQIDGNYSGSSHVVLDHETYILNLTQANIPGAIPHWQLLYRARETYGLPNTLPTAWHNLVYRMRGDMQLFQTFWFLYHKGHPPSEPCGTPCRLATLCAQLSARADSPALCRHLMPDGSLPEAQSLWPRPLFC
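Human placenta-derived ASM preincubated with compound 10 min at room temperature, then reacted with 9 uM (final) fluorogenic HMU-PC substrate for 60 min at 37 C. Stop solution raises pH to 10; fluorescence read at Ex 386/Em 447 nm.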
Starred values were filed as active, the others as inactive; u = inconclusive; x = no result shown; [ ] = remark or other dose. A selection: hits, their analogues and other compounds. The true share with any hit is near 19%. Unless noted, calls come from the whole dose curve; as a rule, active = well fitted curve in the direction sought with a large enough effect; inconclusive = small, poorly fitted or top-dose-only effect, or another doubt; inactive = no such curve, though single readings can be large; an effect the other way counts as inactive or inconclusive.

SMILES | TDP1 cell CPT | HepG2 tox | IL-1B inflam inh | TGFb SMAD3 inh | DT40 TDP1 no CPT | S-ASM inh
CC1CCN(C(=O)Nc2cccc(NC(=O)N3CCC(C)CC3)c2)CC1 | -6% | -29% | u | -32% | 5.2µM* | 0%
O=c1c2[nH]c3ccc(F)cc3c2ncn1CCN1CCN(Cc2ccccc2)CC1 | 8% | -14% | 5 | -2% | -15% | -9%
COc1ccc(OCCN2CCC(C(=O)NC(c3ccc(F)cc3)c3ccc4ccccc4n3)CC2)cc1 (centres undefined) | 29µM* | 11µM* | -50* | 20µM* | 18µM* | x
COC(=O)c1cccc(C(=O)NCc2nc(-c3ccccc3NC(C)=O)oc2C)c1 | 5%[9.04 µM] | x | x | x | -14% | x
COc1ccc(NC(=O)Nc2ccc3c(c2)C(=O)N([C@@H](C)CO)C[C@@H](C)[C@@H](CN(C)CC2CCCCC2)O3)cc1 | u | -18% | -2 | u | 23µM* | -2%
CCOc1ccc(S(=O)(=O)N(CC(=O)Nc2ccc3c(c2)OCO3)c2ccccc2)cc1 | -9% | -27% | x | -10% | -6% | x
CCCN(C(=O)CCn1cnc2onc(-c3ccc(F)cc3)c2c1=O)c1ccccc1C | 18µM* | -12% | x | u | 16µM* | x
COc1ccc(-c2csc3ncnc(N4CCN(c5ccccc5OC)CC4)c23)cc1 | u | -1% | u | u | 18µM* | 2%
COc1cccc(-c2nn(-c3ccccc3)cc2CN(C)C(C)c2ccncn2)c1 (centres undefined) | -21% | 3% | -20 | 0% | u | 0%
Cc1cccc(N(C)S(=O)(=O)c2c(C)[nH]c(C)c2C(=O)N2CCCC2)c1 | u | 2% | 1 | 1% | u | 1%
COC(=O)C[C@@H]1CC[C@H](NS(=O)(=O)c2cccc(F)c2)[C@@H](CO)O1 | -8% | x | -1 | x | 5% | x
CCOCCN(C(=O)c1ccccc1Cl)c1cccc(C)c1C | 26µM* | -13% | x | u | u | 0%
CCCc1cc(=O)oc2cc(C)cc(O)c12 | u | -34% | -20 | -48% | 18µM* | 4%
CCN(c1ccccc1)S(=O)(=O)c1cccc(C(=O)Nc2cccc(C)n2)c1 | 23µM* | -17% | -4 | -12% | 21µM* | x
Cc1cnc(C(=O)N2CCCC(C(=O)c3cccc(OC(C)C)c3)C2)cn1 (centres undefined) | u | 35% | 11 | 1% | -26% | 5%
CCOC(=O)c1ccc(NC(=O)CN2c3ccccc3S(=O)(=O)c3ccccc32)cc1 | u | -1% | x | 11µM* | u | x
O=C(O)c1sc(Nc2ccccc2)nc1-c1ccccc1 | -4% | -9% | x | -2% | 7% | x
CCC(=O)N1CCc2cc(S(=O)(=O)NC(C(=O)NCCc3ccc(OC)c(OC)c3)C(C)C)ccc21 (centres undefined) | -5% | -18% | x | -1% | -4% | x
CCOc1ccc(NC(=O)Nc2ccc3nsnc3c2)cc1 | u | -9% | u | -20% | u | -4%
CC(C)Sc1oc(-c2ccco2)nc1S(=O)(=O)c1ccc(F)cc1 | u | 0% | -7 | 1% | u | -2%
CCOc1ccc(C2C(C(=O)Nc3ccc(C)cc3C)=C(C)Nc3c(C(=O)Nc4ccc(C)cc4)cnn32)cc1OC (centres undefined) | -13% | 3% | x | -18% | -6% | x
CCCCC(=O)N(C)c1c(C)nc2ccc(C(=O)N3CCN(C(=O)c4ccco4)CC3)cn12 | -23% | 1% | -54* | 7% | -13% | x
COc1ccc2[nH]c3c4c(ccc3c2c1)C(=O)C=CC4=O | 0.23µM* | -75% | -77* | 14µM* | 0.26µM* | -5%
C#Cc1cccc(Nc2ncnc3cc(OC)c(OC)cc23)c1 | u | x | x | x | 23µM* | x
COc1ccc(NC(=O)Cc2nnc(SCC(=O)NC3CCCCC3C)n2C)cc1 (centres undefined) | 10% | -11% | -1 | -17% | -8% | 5%
SMILES | TDP1 cell CPT | HepG2 tox | IL-1B inflam inh | TGFb SMAD3 inh | DT40 TDP1 no CPT | S-ASM inh
CC(C)CNC(=O)CSc1n[nH]c(=O)n1CCc1ccccc1 | -5% | 15% | -14 | 10% | 10% | 6%
COc1ccc(C(=O)Nc2cccc(-c3nnc(-c4ccco4)o3)c2)cc1 | 18µM* | -7% | -29 | u | 16µM* | u
CC1Cc2ccccc2N1C(=O)CSc1nnc(Cc2ccccc2)n1CCc1ccccc1 (centres undefined) | u | 10% | -6 | u | 23µM* | -3%
O=C(CN1C(=O)NC2(CCCCCCC2)C1=O)NCc1ccc(Cl)cc1 | -10% | -31% | u | -20% | -23% | 4%
COc1ccccc1NC(=O)Cn1cc(C(=O)c2ccncc2)c(=O)c2cc(C)ccc21 | -7% | -7% | x | -1% | -19% | x
COCCCNc1nc2c(-c3cccc(Br)c3)nnn2c2ccccc12 | u | -6% | x | -26% | u | x
Cc1nn(-c2ccccc2)c(Cl)c1C(=O)NNC(=O)c1ccccc1O | u | -18% | 111 | -16% | 13µM* | -3%
O=C(C1CCN(c2nc(-c3ccccc3)nc3c2CCC3)CC1)N1CCCC1 | u | -27% | 0 | u | u | 3%
COc1ccc(NS(=O)(=O)c2cc(NC(=O)c3ccc(Cl)cc3)ccc2N2CCOCC2)cc1 | 2.6µM* | 6% | -26 | 6% | 2.3µM* | -16%
Cc1cn([C@H]2C[C@H](O)[C@@H](CNCc3cnc(N4CCOCC4)nc3)O2)c(=O)[nH]c1=O | 8% | 1% | 7 | 1% | -2% | x
CCOC(=O)[C@]12CCC=C1N(CCC1=CCCCC1)C(=O)[C@H](CC(=O)N1CCSCC1)C2 | 18µM* | x | 28 | x | u | x
CC(C)(C)c1ccc(C(=O)NC(=S)NNC(=O)c2cccs2)cc1 | 23µM* | -30% | 0 | -22% | 13µM* | -1%
